# Inconclusive results are not listed. Where a call stands in place of a potency, no number is given. Activity calls are given as the source filed them. Calls follow the shape of the dose curve; as a rule, active = well fitted inhibition curve with a large enough effect; inconclusive = small, poorly fitted or top-dose-only effect; inactive = no such curve, though single readings can be large or run the other way.
# Target: M-phase phosphoprotein 8 (Homo sapiens) (UniProt Q99549)
# Experiment: qHTS Validation Assay for Inhibitors for MPP8 Chromodomain Interactions with Methylated Histone Tails (AID 488949); also: nearly all actives have a fitted effect of over 55% in size
# Settings: AlphaScreen MPP8 binding to H3K9me3 peptide; series mostly up to 57.1 µM
# Text: As our understanding of epigenetics expands, it is becoming clear that players in this field are potential targets for drug development. This area of epigenetic therapy has established applications for the treatment of cancer and neurological diseases. We have been involved in this field for a number of years and have performed high-throughput screens to identify the first small molecule inhibitors of protein methyltransferases. These methyltransferases target multiple substrates, and thus regulate many arms of an epigenetic pathway. The methylation of different substrates often generates docking sites for effector proteins that harbor binding domains (chromo, tudor, PHD, MBT and ANK repeats). It has been proposed that the binding sites generated for different proteins by these post-translational modifcations mediate downstream effects on chromatin. Consistent with this theory, di- and tri-methylation of histone H3K9 facilitates the binding of heterochromatin protein HP1. The HP1 protein harbors a chromodomain that is responsible for the methyl-dependent interaction between HP1 and lysine 9 of histone H3. HP1 was first described in flies as a heterochromatin associated protein that can regulate gene silencing. It harbors a chromodomain that binds H3K9me3. In addition, it harbors a chromoshadow domain that interacts with a large number of proteins that are involved in heterochromatin formation and gene repression. There are three highly related HP1 isoforms. All three variants are associated with pericentric heterochromatin and it is not clear whether they have specific or redundant functions. MPP8 is also involved in the repression of gene in euchromatic regions (unpublished data) and like HP1 its chromodomain binds H3K9me3. MPP8 harbors an ankyrin repeat region that is likely involved in binding and recruiting interacting proteins with transcriptional repressive function, much like the chromoshadow domain of HP1 does. We hypothesize that by inhibiting specific protein-protein interactions we will be able to develop compounds that block a single arm of an epigenetic pathway. The specificity attained by blocking a single protein-protein interaction will be far greater than that attained by blocking the enzyme that regulates one of many interactions. Low-affinity protein-protein interactions (Kd in the single- to double-digit micromolar range) such as those discussed here have been very difficult to assay by traditional techniques such as fluorescence polarization or fluorescence resonance energy transfer. We have developed a sensitive chemiluminescence-based assay (Quinn, et al. 2009), which serves as the starting point for this project. The following is a validation assay to identify lead compounds that can block methyl-dependent protein-protein interactions (specifically MPP8), which can be used as probes to analyze these methyl-driven interactions and perhaps even developed into targeted epigenetic therapies. Assay Provider: Mark T. Bedford, MD Anderson Screening Center PI: Austin, C.P. Screening Center: NIH Chemical Genomics Center [NCGC]
# To each well, 2 uL of MPP8 protein (final 50 nM) and 1 uL biotinylated histone peptide trimethylated at Lys9 [b-H3(1-18)K9me3] (final 50 nM) was added in 1x PBS buffer, pH 7.4, containing 0.01% Tween-20 using a nanoliter dispenser. Formation of a protein-peptide complex proceeded at room temperature for 30 min. A Kalypsys pin-tool was employed to transfer 23 nL of library compound solution in DMSO to each well. Aurintricarboxylic acid (ATA) was used as an intraplate control with a 12-point titration in duplicate. Following a 30 min incubation of the protein-peptide complex with compounds at room temperature, a mixture of 40 ug/mL each streptavidin-coated donor and nickel chelate acceptor AlphaScreen beads (final 10 ug/mL) was added in a 1 uL dispense for a final volume of 4 uL. Plates were incubated protected from the light for 30 min at room temperature. […]
# Potency is read from the fitted curve at half-maximal effect.
# M-phase phosphoprotein 8 (Homo sapiens), sequence (Q99549 whole entry, looked up): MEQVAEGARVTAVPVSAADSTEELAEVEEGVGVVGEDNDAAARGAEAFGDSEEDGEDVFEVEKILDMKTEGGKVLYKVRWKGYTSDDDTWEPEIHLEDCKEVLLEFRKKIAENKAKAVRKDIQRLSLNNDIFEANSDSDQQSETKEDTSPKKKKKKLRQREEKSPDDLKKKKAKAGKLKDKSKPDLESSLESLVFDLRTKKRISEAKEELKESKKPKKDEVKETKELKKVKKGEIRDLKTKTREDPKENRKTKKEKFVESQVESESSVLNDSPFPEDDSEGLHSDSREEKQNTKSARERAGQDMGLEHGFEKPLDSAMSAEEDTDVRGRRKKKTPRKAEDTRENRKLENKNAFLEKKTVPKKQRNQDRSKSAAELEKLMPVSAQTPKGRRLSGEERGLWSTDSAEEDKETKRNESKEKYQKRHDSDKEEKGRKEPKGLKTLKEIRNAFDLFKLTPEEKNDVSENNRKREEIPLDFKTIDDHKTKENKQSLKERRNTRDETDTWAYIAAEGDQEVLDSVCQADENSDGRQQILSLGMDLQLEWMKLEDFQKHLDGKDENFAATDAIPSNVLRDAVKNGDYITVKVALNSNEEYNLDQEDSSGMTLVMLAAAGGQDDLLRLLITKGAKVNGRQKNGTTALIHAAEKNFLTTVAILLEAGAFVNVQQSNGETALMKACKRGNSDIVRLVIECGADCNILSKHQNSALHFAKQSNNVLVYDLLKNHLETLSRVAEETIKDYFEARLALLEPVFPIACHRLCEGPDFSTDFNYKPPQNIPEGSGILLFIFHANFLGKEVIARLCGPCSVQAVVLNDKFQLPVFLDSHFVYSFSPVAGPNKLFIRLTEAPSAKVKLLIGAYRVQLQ
row,Structure (SMILES),Potency
1,Cc1cccc(C)c1OCC(C)N (centres undefined),inactive
2,O=C(NCCN1CCOCC1)c1ccc(Cl)cc1,inactive
3,CC(=O)c1ccc(S(=O)(=O)NC(=O)NC2CCCCC2)cc1,inactive
4,CC(=O)CCCCn1c(=O)c2c(ncn2C)n(C)c1=O,inactive
5,CCN(CC)CCNC(=O)c1ccc(N)cc1,inactive
6,CC(C)OC(=O)C(C)(C)Oc1ccc(C(=O)c2ccc(Cl)cc2)cc1,inactive
7,CCCCCN(C)CCC(O)(P(=O)(O)O)P(=O)(O)O,inactive
8,NC(N)=Nc1nc(CSCC/C(N)=N/S(N)(=O)=O)cs1,inactive
9,CC1=C(/C=C/C(C)=C/C=C/C(C)=C/C(=O)Nc2ccc(O)cc2)C(C)(C)CCC1,inactive
10,CCN(CC)C(=O)c1ccc(O)c(OC)c1,inactive
11,COC(=O)[C@@H]1[C@H]2C[C@H]3c4[nH]c5ccccc5c4CCN3C[C@@H]2CC[C@@H]1O,inactive
12,COc1ccccc1N1CCN(CCCNc2cc(=O)n(C)c(=O)n2C)CC1,inactive
13,CC(=O)N[C@@H](CS)C(=O)O,inactive
14,NCCS,inactive
15,O=C1NC(=O)C(c2ccccc2)(c2ccccc2)N1,inactive
16,CCN1CCC[C@H]1CNC(=O)c1cc(S(N)(=O)=O)ccc1OC,inactive
17,CN(C)CCC(c1ccccc1)c1ccccn1 (centres undefined),inactive
18,CC/C(=C(\c1ccccc1)c1ccc(OCCN(C)C)cc1)c1ccccc1,17.8 µM (active)
19,CCN(CC)CCOC(=O)c1ccc(N)cc1,inactive
20,O=c1c(-c2ccc(O)cc2)coc2cc(O)ccc12,inactive
21,CC1(C)CCC2=C(O1)c1ccccc1C(=O)C2=O,inactive
22,Clc1ccc(Cn2c(CN3CCCC3)nc3ccccc32)cc1,inactive
23,CCCNC(=O)NS(=O)(=O)c1ccc(Cl)cc1,inactive
24,COc1cccc(-c2cc(=O)c3ccccc3o2)c1N,inactive
25,C[N+](C)(C)CCCCCC[N+](C)(C)C,inactive
26,CCCCC1C(=O)N(c2ccccc2)N(c2ccccc2)C1=O,inactive
27,CC(=O)O[C@]1(C(C)=O)CC[C@H]2[C@@H]3C=C(Cl)C4=CC(=O)[C@@H]5C[C@@H]5[C@]4(C)[C@H]3CC[C@@]21C,inactive
28,O=C1NCC2(CCN(CCc3ccccc3)CC2)O1,inactive
29,O=c1cc(-c2ccc(O)cc2)oc2cc(O)cc(O)c12,inactive

# Source: PubChem BioAssay (NCATS)
